Values joined by “and” are separate entries in the source; they are usually repeats but may differ in a detail not shown here. Equal entries are not always repeated. Records with an inconclusive call do not appear. Active and inactive are the calls of the source. Unless noted, calls come from the whole dose curve; as a rule, active = well fitted curve in the direction sought with a large enough effect; inconclusive = small, poorly fitted or top-dose-only effect, or another doubt; inactive = no such curve, though single readings can be large; an effect the other way counts as inactive or inconclusive.

Here are results for seven compounds from PubChem BioAssay (NCATS).

Assay [1] in a line: qHTS assay for small molecule agonists of retinoid X receptor alpha signaling (AID 588544; calls by dose curve;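 for activation: 0% = DMSO basal wells and 100% = reference agonist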). As to conditions: HEK293T RXRa-UAS-bla, beta-lactamase reporter, 18 h; 530 nm emission. (In general: In qHTS, concentration-response curves come from the screen itself.)
The target of assay [2] is Retinoic acid receptor RXR-alpha (Homo sapiens) (UniProt P19793). Described as above. As to conditions: HEK293T RXRa-UAS-bla, beta-lactamase reporter, 18 h; series mostly up to 76.7 µM.
Assay [3] in a line: qHTS assay for small molecule antagonists of retinoid X receptor alpha signaling (AID 588546; active = well fitted inhibition curve with a large enough effect in the signal ratio, with a control signal flat, not every such curve was filed as active; the % refers to the signal ratio;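 note: cells stimulated with 9-cis-retinoic acid as agonist; % is set by controls: 0 for no effect and ±100 for the full control effect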). The settings on record: HEK293T RXRa-UAS-bla, beta-lactamase ratio, antagonist mode; measured here: W530 green channel, cytotoxicity proxy. Put shortly:
(§1)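 Beta-lactamase reporter inhibition, read as CCF4 fluorescence ratio (ex 405, em 460/530 nm) after 2 h at RT. HEK293T UAS-bla cells, 2500/well, were stimulated with 9-cis-RA at 500 or 100 nM final alongside test compound for 18 h at 37 C.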

Assay [4] has as its target Thyroid hormone receptor beta (Homo sapiens) (UniProt P10828). Briefly: qHTS assay for small molecule antagonists of thyroid hormone receptor beta signaling (AID 588547; active = well fitted inhibition curve with a large enough effect in the signal ratio, with a control signal flat, not every such curve was filed as active; the % refers to the signal ratio;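 note: cells stimulated with 0.4 nM T3 agonist during compound exposure; % is set by controls: 0 for no effect and ±100 for the full control effect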). As to conditions: TR-UAS-bla HEK293, beta-lactamase ratio, antagonist mode, 18 h. In a few lines:
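TR-UAS-bla GripTite HEK293 cells in 2% charcoal/dextran FBS medium; compounds 0.59 nM to 92 uM with T3 at 0.4nM final, 18 h at 37 C. Beta-lactamase read by CCF4 fluorescence (460/530 nm); Hill fits gave IC50 and efficacy.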

Assay [5] deals with Voltage-gated inwardly rectifying potassium channel KCNH2 (Homo sapiens) (UniProt Q12809). Briefly: qHTS Assay for Small Molecule Inhibitors of the Human hERG Channel Activity (AID 588834).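 Note: top concentration of the series differs between compounds; % is set by controls: 0 for no effect and ±100 for the full control effect; lower thallium flux fluorescence means stronger hERG block; nearly all actives have a fitted effect of over 50% in size.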 The settings on record: U2OS BacMam hERG, FluxOR thallium flux fluorescence; series mostly up to 92.2 µM. Put shortly: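 In hERG-transduced U2OS cells, dye-loaded for 1 hr at room temperature in dark, test compounds incubated 10 min at 37 °C before thallium stimulation. AC50 values derived by Hill modelling of concentration-response.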

The nature of assay [6]: qHTS assay for small molecule activators of the p53 signaling pathway (AID 651743; active = well fitted activation curve with a large enough effect in the signal ratio, not every such curve was filed as active; the % refers to the signal ratio; note: % of control where 0% means no effect). The settings on record: HCT-116 p53RE-bla, beta-lactamase FRET ratio, 16 h; stronger effect = higher value. Put shortly:
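Following 16 hours of compound exposure at 37 C, HCT-116 cells bearing the p53RE-bla reporter were loaded with LiveBLAzer B/G FRET substrate for 2 hours at room temperature and fluorescence intensity was recorded.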

Assay [7] is described as follows: qHTS assay for small molecule disruptors of the mitochondrial membrane potential - 1 hr assay (AID 651754; calls by dose curve; note: % is set by controls: 0 for no effect and ±100 for the full control effect; nearly all actives have a fitted effect of over 35% in size). As to conditions: series mostly up to 92.2 µM. Put shortly: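 Mitochondrial potential in living HepG2 cells after 1 hr compound treatment at 37C was read with Mito-MPS dye added for a further 30 min. Red aggregate and green monomer fluorescence were measured; loss of potential leaves dye as cytoplasmic monomers.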

Assay [8] is described as follows: qHTS assay for small molecule disruptors of the mitochondrial membrane potential - 5 hr assay (AID 651755; calls by dose curve; note: % is set by controls: 0 for no effect and ±100 for the full control effect; nearly all actives have a fitted effect of over 40% in size). The settings on record: JC-1-type ratio dye; series mostly up to 92.2 µM. In a few lines: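 Read-out: ratiometric Mito-MPS fluorescence, green monomer (ex 490/em 535) vs red mitochondrial aggregate (ex 540/em 590). HepG2 cells treated 5 hr at 37C before 30 min dye loading.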

For assay [9], the target named is Tumor necrosis factor (Homo sapiens) (UniProt P01375). Nature of the assay: qHTS assay to identify small molecules that stimulate Tumor Necrosis Factor-alpha (TNF-alpha) secretion (AID 651757; active = well fitted curve in the direction sought with a large enough effect in the signal ratio; the % refers to the signal ratio; note: 0% is about no effect). As to conditions: Human cells, HTRF 665/615 ratio; series mostly up to 92.2 µM. In a few lines: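 Secreted TNF-alpha quantified by TR-FRET sandwich of two labeled anti-TNF-alpha antibodies, incubated 3 hr at room temperature. Preceded by 17 hr, 37 C compound treatment of THP-1 cells at 3000 cells/well.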

A short description of assay [10]: qHTS assay for environmental chemicals that activate the Aryl hydrocarbon Receptor (AhR) signaling pathway (AID 651777). Note: % of control where 0% means no effect; nearly all actives have a fitted effect of over 15% in size. As to conditions: 1A2-DRE human hepatoma cells, luciferase, 24 h; activation: stronger effect = higher value. Put shortly:
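Stable CYP1A2 promoter/DRE-luciferase human hepatoma line treated 24 hr; One-Glo luminescence, 30 min RT.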

Assay [11] addresses Peroxisome proliferator-activated receptor alpha (Homo sapiens) (UniProt Q07869). Briefly: qHTS assay for small molecule agonists of the peroxisome proliferator-activated receptor alpha (PPARalpha) signaling pathway (AID 651778). Note: % of control where 0% means no effect. The settings on record: PathHunter PPARalpha complementation, chemiluminescence, 6 h; stronger effect = higher value. In a few lines:
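Enzyme-fragment complementation assay in which ligand-bound PPARalpha translocates and forms an active enzyme that generates chemiluminescence. Cells were plated overnight, exposed to compound for 6 hr at 37 C, and then given detection reagent for 60 min at room temperature.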

For assay [12], the target named is Nuclear receptor ROR-gamma (Homo sapiens) (UniProt P51449). Nature of the assay: qHTS assay for small molecule antagonists of the retinoid-related orphan receptor gamma (ROR-gamma) signaling pathway (AID 651802).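 Note: luciferase reporter luminescence driven by ROR response element; % is set by controls: 0 for no effect and ±100 for the full control effect; nearly all actives have a fitted effect of over 60% in size.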 As to conditions: ROR-gamma antagonist cell reporter assay; series mostly up to 92.2 µM. In a few lines:
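Luminescence (One-Glo, 30 min RT) measured 16 h after compound addition and doxycycline induction at 37C. Reporter: RORE-luciferase under TET-inducible ROR-gamma in CHO cells.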

Assay [13] in a line: qHTS assay for small molecule agonists of the antioxidant response element (ARE) signaling pathway measured by Nrf2-dependant transcriptional activity (AID 720636; active = well fitted curve in the direction sought with a large enough effect in the repeat runs; an effect the other way counts as inactive or inconclusive;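 note: HepG2 cells with an ARE-driven luciferase reporter; % of control where 0% means no effect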). The settings on record: ARE-luc HepG2, Nrf2 luciferase reporter, 16 h; series mostly up to 92.4 µM. Put shortly: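 Reporter gene assay, HepG2 ARE-luc: 16 hr compound, 37 C, 5% CO2; read-out luciferase luminescence.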

Assay [14] is described as follows: qHTS assay for small molecule antagonists of the retinoid-related orphan receptor gamma (ROR-gamma) signaling pathway - cell viability counter screen (AID 720652; active = well fitted curve in the direction sought with a large enough effect in the repeat runs; an effect the other way counts as inactive or inconclusive;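 note: compound exposure lasted 16 hr before ATP read; % is set by controls: 0 for no effect and ±100 for the full control effect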). The settings on record: RORgamma reporter cell line viability counter screen; series mostly up to 92.2 µM. Put shortly: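 Cytotoxicity counter screen: intracellular ATP (CellTiter-Glo luminescence) measured in the doxycycline-induced CHO RORE-luciferase reporter line after 16 hr compound exposure at 37 C, 5% CO2.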

Assay [15] is described as follows: qHTS assay for small molecule agonists of the antioxidant response element (ARE) signaling pathway measured by Nrf2-dependant transcriptional activity - cell viability counter screen (AID 720653; active = well fitted curve in the direction sought with a large enough effect in the repeat runs; an effect the other way counts as inactive or inconclusive; note: % is set by controls: 0 for no effect and ±100 for the full control effect). As to conditions: ARE-bla HepG2 viability, CellTiter-Glo ATP luminescence, 16 h; stronger effect = lower value. Put shortly: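 ARE-bla HepG2 cells treated with compounds for 16 h at 37C; this counter screen measures viability as intracellular ATP by CellTiter-Glo luminescence after 30 min at room temperature.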

The target in assay [16] is Thyroid hormone receptor beta (Homo sapiens) (UniProt P10828). Briefly: qHTS assay for small molecule agonists of thyroid hormone receptor beta signaling (AID 588545; calls by dose curve;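 note: 0% = DMSO only and 100% = 10 nM T3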). As to conditions: TR-UAS-bla GripTite HEK 293, beta-lactamase ratio, agonist mode, 18 h, percent of T3 response, DMSO as zero; series mostly up to 76.7 µM. Put shortly: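 TR-UAS-bla-GripTite HEK 293 cells in medium with 2% charcoal/dextran FBS, 0.1 mM NEAA and 1 mM sodium pyruvate were treated with titrated compounds for 18 hrs at 37 C. Beta-lactamase reporter was read with CCF4 dye (ex 405, em 460/530 nm); EC50 from Hill fits.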

Assay [17] has as its target Retinoic acid receptor RXR-alpha (Homo sapiens) (UniProt P19793). Nature of the assay: qHTS assay for small molecule antagonists of retinoid X receptor alpha signaling (AID 588546).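 Note: cells stimulated with 9-cis-retinoic acid as agonist; % is set by controls: 0 for no effect and ±100 for the full control effect.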 The settings on record: HEK293T RXRa-UAS-bla, beta-lactamase ratio, antagonist mode. In a few lines:
as §1

The nature of assay [18]: qHTS assay for small molecule agonists of the antioxidant response element (ARE) signaling pathway (AID 651741; active = well fitted activation curve with a large enough effect in the signal ratio; the % refers to the signal ratio; note: % of control where 0% means no effect). The settings on record: HepG2 ARE-bla reporter, beta-lactamase FRET ratio, 16 h; series mostly up to 96 µM. Put shortly:
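Stably integrated ARE-beta-lactamase reporter HepG2 cells; 16 h compound incubation, 37 C; LiveBLAzer FRET substrate 2 h at room temperature; fluorescence intensity.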

The nature of assay [19]: qHTS assay for small molecule activators of the nuclear factor-kappa B (NF-kB) signaling pathway (AID 651749; active = well fitted activation curve with a large enough effect in the signal ratio; the % refers to the signal ratio; note: % of control where 0% means no effect). As to conditions: NF-kB-bla ME-180 cells, beta-lactamase FRET ratio, 16 h; stronger effect = higher value. In a few lines: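 In this qHTS format, compounds acting as activators increase NF-kB-driven beta-lactamase in ME-180 cells, measured as disrupted FRET after 16 hr exposure at 37C and 5% CO2.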

Assay [20] is described as follows: qHTS assay to identify small molecules that stimulate interleukin-8 (IL-8) secretion (AID 651758; active = well fitted activation curve with a large enough effect in the signal ratio; the % refers to the signal ratio; note: 0% is about no effect). The settings on record: HTRF ratio (665/615); series mostly up to 92.2 µM. In a few lines: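 Compounds are added to THP-1 cells (2000 per well) and left 16 hrs at 37 C. A labeled anti-IL-8 antibody pair is then added, and IL-8 secretion is measured by time-resolved FRET after 1-3 hrs at room temperature.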

Sequence of Peroxisome proliferator-activated receptor alpha (Homo sapiens) (Q07869 whole entry, looked up, the tested form may be a part): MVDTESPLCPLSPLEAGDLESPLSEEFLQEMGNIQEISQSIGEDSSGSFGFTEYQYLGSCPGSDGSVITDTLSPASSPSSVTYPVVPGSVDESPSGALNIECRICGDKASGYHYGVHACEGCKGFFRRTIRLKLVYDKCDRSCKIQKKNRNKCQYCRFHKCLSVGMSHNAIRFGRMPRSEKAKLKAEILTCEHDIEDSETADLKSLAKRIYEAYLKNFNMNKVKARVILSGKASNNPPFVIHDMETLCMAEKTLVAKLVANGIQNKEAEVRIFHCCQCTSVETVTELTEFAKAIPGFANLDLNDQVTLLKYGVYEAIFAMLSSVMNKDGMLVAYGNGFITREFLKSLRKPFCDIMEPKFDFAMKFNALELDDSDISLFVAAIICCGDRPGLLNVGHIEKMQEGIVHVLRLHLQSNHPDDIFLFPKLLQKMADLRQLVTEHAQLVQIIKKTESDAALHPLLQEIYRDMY
Sequence of Thyroid hormone receptor beta (Homo sapiens) (P10828 whole entry, looked up): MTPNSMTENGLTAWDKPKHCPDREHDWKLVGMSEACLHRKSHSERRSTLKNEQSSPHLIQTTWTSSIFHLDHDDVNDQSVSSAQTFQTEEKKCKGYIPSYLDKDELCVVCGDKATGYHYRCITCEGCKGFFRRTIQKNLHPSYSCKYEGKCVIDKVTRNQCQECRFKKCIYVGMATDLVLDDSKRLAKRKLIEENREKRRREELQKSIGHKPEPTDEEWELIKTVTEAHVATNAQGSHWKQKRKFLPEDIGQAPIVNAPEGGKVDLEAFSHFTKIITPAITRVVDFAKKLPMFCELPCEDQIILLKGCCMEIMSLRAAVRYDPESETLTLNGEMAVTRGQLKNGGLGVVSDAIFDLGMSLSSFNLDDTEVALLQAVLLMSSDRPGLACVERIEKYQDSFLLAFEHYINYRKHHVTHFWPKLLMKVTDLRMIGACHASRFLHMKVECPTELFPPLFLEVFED
Sequence of Tumor necrosis factor (Homo sapiens) (P01375 whole entry, looked up): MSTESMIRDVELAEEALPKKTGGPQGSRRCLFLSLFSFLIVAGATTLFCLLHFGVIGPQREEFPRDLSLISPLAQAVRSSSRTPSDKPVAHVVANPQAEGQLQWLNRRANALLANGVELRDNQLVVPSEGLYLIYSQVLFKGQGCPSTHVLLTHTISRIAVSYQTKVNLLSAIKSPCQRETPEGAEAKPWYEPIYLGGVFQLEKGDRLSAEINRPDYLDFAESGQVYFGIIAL
Sequence of Nuclear receptor ROR-gamma (Homo sapiens) (P51449 whole entry, looked up): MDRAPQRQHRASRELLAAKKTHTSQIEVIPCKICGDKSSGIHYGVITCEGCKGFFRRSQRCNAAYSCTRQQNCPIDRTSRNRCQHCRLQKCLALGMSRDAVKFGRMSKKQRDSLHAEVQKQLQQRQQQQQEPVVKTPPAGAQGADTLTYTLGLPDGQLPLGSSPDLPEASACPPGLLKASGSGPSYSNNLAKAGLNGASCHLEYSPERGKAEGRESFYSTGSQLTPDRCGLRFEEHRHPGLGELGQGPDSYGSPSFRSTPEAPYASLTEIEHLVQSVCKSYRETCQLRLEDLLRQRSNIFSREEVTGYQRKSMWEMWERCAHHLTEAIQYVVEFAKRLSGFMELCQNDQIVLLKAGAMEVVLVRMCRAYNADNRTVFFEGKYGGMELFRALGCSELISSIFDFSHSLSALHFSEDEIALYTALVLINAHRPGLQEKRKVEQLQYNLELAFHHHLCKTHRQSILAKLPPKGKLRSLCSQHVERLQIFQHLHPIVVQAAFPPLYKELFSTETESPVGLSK
Sequence of Voltage-gated inwardly rectifying potassium channel KCNH2 (Homo sapiens) (Q12809 whole entry, looked up): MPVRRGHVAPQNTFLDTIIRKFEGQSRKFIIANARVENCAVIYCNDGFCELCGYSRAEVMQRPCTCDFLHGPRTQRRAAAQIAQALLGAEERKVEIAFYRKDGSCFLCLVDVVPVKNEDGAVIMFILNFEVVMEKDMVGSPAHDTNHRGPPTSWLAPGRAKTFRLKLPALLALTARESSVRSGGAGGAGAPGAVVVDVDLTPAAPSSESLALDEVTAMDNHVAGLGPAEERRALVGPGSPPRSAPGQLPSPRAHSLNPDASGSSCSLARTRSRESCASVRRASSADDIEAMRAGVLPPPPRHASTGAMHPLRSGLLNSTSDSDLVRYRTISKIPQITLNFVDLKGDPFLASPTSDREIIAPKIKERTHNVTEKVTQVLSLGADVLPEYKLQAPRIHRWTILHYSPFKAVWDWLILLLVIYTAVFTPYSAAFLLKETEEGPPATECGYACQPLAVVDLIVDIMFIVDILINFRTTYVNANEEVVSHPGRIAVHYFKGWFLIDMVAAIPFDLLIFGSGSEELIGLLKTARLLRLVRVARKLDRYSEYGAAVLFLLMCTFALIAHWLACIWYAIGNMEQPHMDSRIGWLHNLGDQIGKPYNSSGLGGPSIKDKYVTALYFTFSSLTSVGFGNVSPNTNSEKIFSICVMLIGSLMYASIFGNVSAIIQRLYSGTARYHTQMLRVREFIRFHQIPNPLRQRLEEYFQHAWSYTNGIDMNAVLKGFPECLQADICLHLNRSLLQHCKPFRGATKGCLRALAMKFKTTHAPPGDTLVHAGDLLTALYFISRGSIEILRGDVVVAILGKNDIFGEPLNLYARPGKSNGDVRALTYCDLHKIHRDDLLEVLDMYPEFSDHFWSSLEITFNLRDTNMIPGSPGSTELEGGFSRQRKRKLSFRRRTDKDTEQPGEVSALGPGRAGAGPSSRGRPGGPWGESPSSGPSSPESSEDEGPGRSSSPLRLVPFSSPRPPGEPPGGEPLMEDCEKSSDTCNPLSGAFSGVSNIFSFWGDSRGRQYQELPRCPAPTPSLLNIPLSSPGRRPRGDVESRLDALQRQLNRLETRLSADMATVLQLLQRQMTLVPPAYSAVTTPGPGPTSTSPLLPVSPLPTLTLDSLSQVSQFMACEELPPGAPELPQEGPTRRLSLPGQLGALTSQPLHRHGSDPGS
Sequence of Retinoic acid receptor RXR-alpha (Homo sapiens) (P19793 whole entry, looked up): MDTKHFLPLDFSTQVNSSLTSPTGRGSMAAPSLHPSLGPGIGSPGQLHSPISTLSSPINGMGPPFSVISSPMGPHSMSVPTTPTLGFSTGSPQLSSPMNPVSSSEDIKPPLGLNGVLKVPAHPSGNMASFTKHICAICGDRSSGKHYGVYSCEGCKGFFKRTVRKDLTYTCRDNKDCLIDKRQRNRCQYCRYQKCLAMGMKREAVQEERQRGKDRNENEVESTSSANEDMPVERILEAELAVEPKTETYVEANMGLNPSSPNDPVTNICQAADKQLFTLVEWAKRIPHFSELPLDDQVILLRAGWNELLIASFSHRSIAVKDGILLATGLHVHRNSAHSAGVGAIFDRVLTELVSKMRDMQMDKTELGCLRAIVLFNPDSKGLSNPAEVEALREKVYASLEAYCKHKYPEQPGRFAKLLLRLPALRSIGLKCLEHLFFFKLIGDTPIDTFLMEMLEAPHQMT

Take `CCNS(=O)(=O)c1ccc(C)cc1`: the max response in [1] was 7.68%; in [3], 0.888%; in assay [11], -3.34% (inactive); in assay [15], -1.66% (inactive). Further, the outcome in assay [2] and in [13] was inactive. The activity change % (negative = inhibition) in assay [4] was -4.68% (inactive). The Potency entry in assay [5], in [7], in assay [8], in assay [9], in assay [12] and in assay [14] was “inactive” in each case. The activation in assay [6] was -2.94% (inactive); in [10], -1.7% (inactive).

On to `O=C(O)CCSSCCC(=O)O`, for which the max response in assay [1] was 1.51%; in assay [3], -12%; in [17], -2.74% (inactive); in assay [11] it was -1.98% (inactive). Also, the outcome in assay [16] and in assay [13] was inactive. Moreover, the activity change % (negative = inhibition) in assay [4] was -3.23% (inactive). For the same compound, the Potency entry in [5], in [18], in [7], in assay [8], in assay [9] and in assay [20] was “inactive” throughout. Also, the Potency result in assay [12] and in assay [14] was “inactive” in each case. In addition, the activation is -1.14% (inactive) in assay [19] and -0.395% (inactive) in assay [10].

For the compound `c1ccc(Oc2ccccc2)cc1`, the max response in assay [1] is -5.86% and -5.26%; in assay [3], -2.47% and -11.6%; in [17] it was -1.69% (inactive) and -4.15% (inactive); in assay [11], -7.64% (inactive) and 0.0496% (inactive); in assay [15], 5.45% (inactive) and -9.72% (inactive). Also, the result in assay [16] and in [13] was inactive. In addition, in assay [4], the activity change % (negative = inhibition) was 13.9% (inactive) and 3.24% (inactive). Also, the Potency result in assay [5], in assay [7], in [8], in assay [9], in [20] and in assay [12] was “inactive” throughout. In addition, in assay [14], the Potency entry is “inactive”. Besides, the activation in assay [6] is -0.263% (inactive) and 10.2% (inactive); in [19], -0.173% (inactive) and -1.25% (inactive); in [10], -0.267% (inactive) and -0.51% (inactive).

Consider `O=C(O)CN(CC(=O)O)CC(=O)O`, for which the max response in [1] is -7.34% and 8.5%; in assay [3] it was -6.97% and -9%; in [17] it was -2.38% (inactive) and 4.38% (inactive); in assay [11] it was 0.802% (inactive) and -1.95% (inactive) and -0.798% (inactive); in [15], -26.1% (inactive) and -5.78% (inactive) and 9.03% (inactive). The call in assay [2] and in [13] was inactive. The Potency result in assay [18], in [9], in assay [12] and in [14] was “inactive” in each case.

On to `CC(CCl)OC(C)CCl` (centres undefined), for which the max response is 2.52% in [1]; -11.8% in assay [3]; 19.4% (inactive) in assay [17]; 4.09% (inactive) in assay [11]; 6.29% (inactive) in assay [15]. Also, the outcome in assay [16] and in [13] was inactive. In addition, the activity change % (negative = inhibition) in assay [4] is -2.31% (inactive). The Potency entry in assay [5], in assay [7], in [8], in [9], in [20] and in assay [14] was “inactive” each time. The activation is -3.45% (inactive) in [6] and 0.22% (inactive) in assay [19].

`O=[N+]([O-])c1cc(C(F)(F)F)ccc1Cl`: the max response in [1] is -4.02%; in assay [3] it was -1.67%; in assay [17], -6.84% (inactive); in assay [11], 0.399% (inactive); in [15] it was -6.2% (inactive). The outcome in assay [16] and in [13] was inactive. For the same compound, the activity change % (negative = inhibition) in assay [4] is -5.36% (inactive). Moreover, the Potency result in assay [5], in assay [18], in [7], in assay [9], in assay [12] and in assay [14] was “inactive” in each case. The activation in [6] is -0.0124% (inactive); in [10], 1.14% (inactive).

Turning to `Cc1ccc(CO)cc1`, the max response in assay [1] is -4.09%; in [3] it was -4.56%; in assay [17], 0.12% (inactive); in [11], 4.64% (inactive); in assay [15] it was -0.358% (inactive). Further, the outcome in [16] was inactive. Further, in [4], the activity change % (negative = inhibition) was 14.7% (inactive). For the same compound, the Potency entry in assay [5], in assay [7], in assay [8], in assay [9], in assay [20] and in assay [12] was “inactive” throughout. Moreover, the activation in [6] is -4.79% (inactive); in assay [19], -1.4% (inactive); in [10], -1.15% (inactive).
